This is an account of results in PubChem BioAssay (NCATS).

Where “and” joins values, the source holds several entries; their conditions need not be identical. Equal entries are not always repeated. Results filed as inconclusive are left out. Calls of active or inactive are those of the source. Calls follow the shape of the full dose curve. Residues, ends and D or L forms follow the SMILES beside them.

Assay [1] can be described thus: Cytotoxicity counterscreen for inhibitors of SARS-CoV-2 cell entry (AID 1645845). Also: nearly all actives have a fitted effect of over 50% in size. The essentials: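 Expi293F/hACE2 cells seeded overnight; cpd pin-transferred in DMSO, 1 h preincubation, + media, 48 h 37 C 5% CO2; ATPLite 1step luminescence; normalized to cells and no cells.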
The nature of assay [2]: Primary qHTS to identify inhibitors of SARS-CoV-2 cell entry (AID 1645846). Also: nearly all actives have a fitted effect of over 45% in size. Also: potency is read from the fitted curve at half-maximal effect. Conditions: activity change, negative = inhibition: at 57.1 µM (top of the series) unless noted. The procedure, abridged:
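HEK293 cells stably expressing human ACE2, pre-treated 1 h with compound, then infected with MLV particles pseudotyped with Wuhan-Hu-1 spike (C-terminal 19-aa truncation). Luciferase luminescence after 48 h at 37 °C, normalised to spike PP and bald PP.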
In general terms: qHTS replaces the single test concentration by a dilution series.

`Cc1cc(O)cc2c1O[C@](C)(CCC[C@H](C)CCC[C@H](C)CCCC(C)C)CC2`: the Potency result in assay [1] and in assay [2] was “inactive” throughout.

As for `CC(C)(S)[C@@H](N)C(=O)O`, in assay [1], the outcome is “inactive [at 5.25 µM]”. Further, in assay [2], the activity change, negative = inhibition was 2.83% [at 5.25 µM].

Regarding `O=C(O)/C=C(\CC(=O)O)C(=O)O`, the Potency entry in assay [1] is “inactive”. Moreover, the activity change, negative = inhibition in assay [2] came out at 0.545%.

`O=C(/C=C/c1ccccc1)OCc1ccccc1`: the Potency entry in assay [1] was “inactive”. Further, in assay [2], the activity change, negative = inhibition was -14.8%.

With `COC(=O)[C@H](Cc1ccccc1)NC(=O)[C@@H](N)CC(=O)O` (H-Asp-Phe-OMe), in assay [1], the Potency entry was “inactive”. In addition, the activity change, negative = inhibition in assay [2] was -5.59%.

Turning to `CCCCC(CC)CNC(=O)CC(C)OC(=O)CCC(=O)O` (stereo not drawn), the Potency entry in assay [1] and in assay [2] was “inactive” in each case.

Turning to `Cc1c(I)c(=O)n(-c2ccccc2)n1C`, the Potency entry in assay [1] and in assay [2] was “inactive” throughout.

For `Cn1nnc2c(C(N)=O)ncn2c1=O`, the Potency entry in assay [1] was “inactive”. Also, the activity change, negative = inhibition in assay [2] is -15.9% and -14.8%.

Turning to `CN1CCN(C(c2ccccc2)c2ccc(Cl)cc2)CC1` (stereo not drawn), the Potency entry in assay [1] is “inactive”. In addition, the Potency in assay [2] was 10 µM (active).

As to `O=C(O)c1ccccc1S`, the Potency result in assay [1] and in assay [2] was “inactive” throughout.

On to `CCCCC[C@H](O)/C=C/[C@@H]1[C@H]2C/C(=C/CCCC(=O)O)O[C@H]2C[C@H]1O`, for which the Potency result in assay [1] is “inactive”. The activity change, negative = inhibition in assay [2] is -21%.

For the compound `C#C[C@]1(O)CC[C@H]2[C@@H]3CCc4cc(OC5CCCC5)ccc4[C@H]3CC[C@@]21C`, in assay [1], the Potency result is “inactive”. For the same compound, the activity change, negative = inhibition in assay [2] was -15.1%.

For the compound `NCC[C@H](O)C(=O)N[C@@H]1C[C@H](N)[C@@H](O[C@H]2O[C@H](CN)[C@@H](O)[C@H](O)[C@@H]2O)[C@H](O)[C@@H]1O[C@H]1O[C@H](CO)[C@@H](O)[C@H](N)[C@@H]1O`, the outcome in assay [1] is “inactive [at 0.702 µM]”. Moreover, the activity change, negative = inhibition in assay [2] was -28% [at 0.702 µM].

For the compound `NC(=O)c1cccnc1`, the Potency result in assay [1] is “inactive”. The activity change, negative = inhibition in assay [2] is -15.2%.
